# NS1 inh: influenza NS1 inhibition. Potency, µM (series often up to 46.1 µM), without a hit: at the highest dose activity, positive = more growth. 0.4% of 270,000 active. AID 2326; further: potency means the concentration at half of the fitted maximal effect; actives are rising curves; nearly all actives have a fitted effect of over 50% in size
#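 Growth recovery, yeast-based: influenza A NS1 expressed in S. cerevisiae causes slow growth, and suppressors are detected by OD600. The parent strain without NS1 is used as positive control.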
# SARS PLpro yeast: blocks SARS-CoV papain-like protease in a yeast assay | S. cerevisiae expressing SARS-CoV PLpro, growth rescue | Potency, µM (series often up to 32.9 µM), inactives show at the top dose activity, positive = growth rescue, actives largely listed as activators | 0.19% of 330,000 active | AID 485353; further: potency means the concentration at half of the fitted maximal effect; 0% is about no effect; nearly all actives have a fitted effect of over 55% in size
# Cycloheximide cs: counter-screen for Shiga toxin inhibitors: cycloheximide protein synthesis inhibition. cell reporter, cycloheximide protein synthesis inhibition counterscreen. 12% of 300,000 active. max response, %. AID 2314; in the data active means max response mostly above about 13%, no sharp cut-off; inactive means mostly below about 14%; further: read at 38.3 µM for the half of the compounds with a filed dose; 0% is about no effect
# Shiga inhibitor: inhibitors of Shiga toxin in Vero cells | Vero cells, Shiga toxin protein synthesis inhibition reporter | inhibition, % at 38.7 µM | 9.2% of 290,000 active; in the data active means inhibition mostly above about 28%, no sharp cut-off; inactive means mostly below about 43%; further: 0% is about no effect
# Pf growth 48h: inhibits P. falciparum growth in the first generation, 48 h | P. falciparum luciferase growth in erythrocytes, 48 h | Potency, µM (series often up to 28.7 µM), for inactives: at the highest dose activity change, negative = inhibition, actives largely listed as inhibitors | 5.9% of 310,000 active | AID 504832; active means well fitted inhibition curve with a large enough effect; inconclusive means small, poorly fitted or top-dose-only effect, or another doubt; inactive means no such curve, though single readings can be large or run the other way; further: potency means the concentration at half of the fitted maximal effect; on the % scale 0 is the no-effect control and ±100 the full control effect
#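 First compound was added to culture medium, then infected red cells at 0.1% parasitemia and 2% hematocrit (final). After incubation at 37 C under 5% CO2, luciferase detection reagent was dispensed and light output recorded.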
# Pf growth 96h: P. falciparum growth inhibition at 96 hour, primary screen for plastid delayed-death inhibitors | Potency, µM (titrated, usually from 28.7 µM), for inactives: at the top dose activity change, negative = inhibition, hits mostly inhibitors | P. falciparum luciferase reporter growth, 96 h | 6.9% of 320,000 active; active means well fitted inhibition curve with a large enough effect; inconclusive means small, poorly fitted or top-dose-only effect, or another doubt; inactive means no such curve, though single readings can be large or run the other way; further: potency means the concentration at half of the fitted maximal effect; on the % scale 0 is the no-effect control and ±100 the full control effect
#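 P. falciparum expressing integrated firefly luciferase, in erythrocytes at 2% hematocrit, 0.05% parasitemia, incubated with compounds 96 h at 37 C, 5% CO2. Growth inhibition read as loss of luminescence; two-generation exposure targets delayed-death apicoplast inhibitors.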
# * marks the source's active call; other numbers are inactive results; i = inactive; ? = inconclusive; nt = no result shown; [ ] = remark or other dose. Rows were chosen to be rich in hits. Some 21% of all compounds tested hit in one or more screens of this group. Unless noted, the call rests on the fitted dose curve.
SMILES,NS1 inh,SARS PLpro yeast,Cycloheximide cs,Shiga inhibitor,Pf growth 48h,Pf growth 96h
O=C(/C=C/NNC(=O)c1cccc(Br)c1)c1cccc(Br)c1,-60.8%,-6.0%,1.9,49.9,9.28µM*,nt
N/C(=N\c1nc2ccccc2o1)NC(=O)/C=C/c1ccccc1,-1.5%,-1.2%,0.2,-7.2,12.6%,30.2%
NS(=O)(=O)c1ccc(CCNC(=O)CNC(=O)c2ccccc2F)cc1,-1.1%,3.4%,2.5,-4.6,-8.1%,8.9%
O=C(Nc1ccc(F)cc1)c1ccc(Br)c(S(=O)(=O)N2CCOCC2)c1,-6.5%,-1.5%,7.9,27.6,?,3.7%
CC(C)C(c1nnnn1C1CCCC1)N1CCCCC1 (stereo not given),10.8%,7.1%,12.0,5.5,nt,14.7µM*
CC1C(=O)N2CCCc3cc(S(=O)(=O)NCCc4ccccc4)cc1c32 (stereo not given),5.6%,-1.6%,-2.1,-6.5,-0.9%,2.08µM*
O=C(Cn1cc(CCO)nn1)N1CCNCC1,-3.1%,0.8%,1.5,3.1,59.7%,69.0%
CC1(C)Cc2c(c(N3CCOCC3)nc3sc(C(N)=O)c(N)c23)CO1,11.9%,-1.3%,6.0,-18.3,-13.5%,-16.6%
CC(=O)Nc1ccc(C(=O)N/C(=C/c2ccccc2)C(=O)Nc2cccc(C(=O)O)c2)cc1,1.8%,-0.6%,-3.1,1.1,2.9%,20.4%
COc1cc(/C=N/O)ccc1OCc1ccc(C(=O)O)cc1,0.0%[9.22 µM],-8.4%,54.5*,21.3,256.3%,383.1%
CCOc1ccc(N(C)S(=O)(=O)c2cc(-c3cc(C)no3)ccc2CC)cc1,2.8%,-4.0%,11.6,-7.0,11.7µM*,-18.8%
CC(=O)n1c2ccccc2c2nc3ccccc3nc21,5.0%,1.4%,26.0*,nt,44.3%,2.62µM*
COc1ccc(CNC(=O)c2ccc(Cn3cc(Cl)cn3)o2)cc1,2.8%,1.9%,-0.8,-6.5,-4.4%,126.6%
CCCCC1NC(=S)N(C2CCCCC2)C1=O (stereo not given),-12.1%,-21.5%,9.8,-26.5,24.5%,3.2%
CCOC(=O)/C=C1/SCC(=O)N1CC(=O)Nc1cccc(F)c1,nt,2.6%,nt,nt,?,?
COc1ccc(CN([C@H](C)CO)S(=O)(=O)N(Cc2ccccc2)[C@H](CO)C(C)C)cc1,nt,-2.8%,nt,nt,?,?
CCN1CCN(C(=S)Nc2ccc3nc(N4CCN(CC)CC4)cc(C)c3c2)CC1,21.5%,8.9%,9.6,-13.1,6.57µM*,0.0%
COc1ccc(Nc2nc(Nc3ccc(OC)cc3)nc(SC3=NCCS3)n2)cc1,11.1%,-3.3%,-7.6,-13.1,nt,11.7µM*
Cc1nc(N)sc1C(=O)N1N=N1,3.3%,-0.7%,-2.1,-6.7,32.1%,32.4%
Cc1cccc(C(=O)Nc2sc(C)c(-c3ccccc3)c2C#N)c1,-5.3%,-6.6%,40.7*,59.0*,132.3%,114.0%
COc1ccccc1N1CCN(C(=O)c2noc(C(C)C)c2[N+](=O)[O-])CC1,-16.6%,0.9%,-4.9,-3.8,0.0%,13.1µM*
CC1CN(S(=O)(=O)c2cccc(C(=O)OCC(=O)N3CCCCCC3)c2)CC(C)O1 (stereo not given),nt,2.0%,nt,nt,nt,nt
Cc1ccc(-n2nc3c(=O)n(CCCC(=O)NCc4ccc(C)o4)nc(C)c3c2C)cc1,3.4%,10.0%,11.9,-4.2,10.4µM*,?
CCCCc1cc(=O)oc2c(C)c(OCc3nn[nH]n3)ccc12,0.7%,0.4%,1.4,2.7,5.6%,-17.7%
COC(=O)Cc1[nH]nc2c1C1(C(=O)N(Cc3ccccc3)c3ccccc31)C(C#N)=C(N)O2 (stereo not given),2.3%,-0.8%,-4.3,14.5,-7.6%,46.7%
CCCCOc1ccc(C(=O)NCCc2cccs2)cc1,nt,-6.3%,42.6*,123.1*,403.0%,?

# Source: PubChem
